Measured values: PubChem BioAssay (NCI)
Compounds without any hit were thinned out: in the full panel of roughly 83,000, 20% have a hit.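 Single-concentration screen, 48 h exposure, 96-well plates. Endpoint: percent growth. Below 10 = active.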 Active and inactive are the calls of the source.

How the values were obtained:
Experiment in all cases: NCI-60 one-dose screen, 48 h (100 = growth as untreated, 0 = no growth, -100 = all killed)
SK-MEL-2 melanoma = settings: 10 µM
EKVX NSCLC = settings: 10 µM
SN12C renal = settings: 10 µM
UO-31 renal = settings: 10 µM
TK-10 renal = settings: 10 µM unless noted
ACHN renal = settings: 10 µM
CAKI-1 renal = settings: 10 µM
A498 renal = settings: 10 µM
CCRF-CEM leukemia = settings: 10 µM
MOLT-4 leukemia = settings: 10 µM
RPMI-8226 leukemia = settings: 10 µM
OVCAR-8 ovarian = settings: 10 µM
OVCAR-5 ovarian = settings: 10 µM
OVCAR-4 ovarian = settings: 10 µM
SK-OV-3 ovarian = settings: 10 µM
IGROV1 ovarian = settings: 10 µM
OVCAR-3 ovarian = settings: 10 µM
HS 578T breast = settings: 10 µM
NCI/ADR-RES ovarian = settings: 10 µM
SR leukemia = settings: 10 µM

Measured: growth

COC(=O)c1ccccc1Br
inactive: SK-MEL-2 melanoma 114% | EKVX NSCLC 81.4% | SN12C renal 92.4% | UO-31 renal 96.4% | TK-10 renal 103% | ACHN renal 105% | CAKI-1 renal 102% | A498 renal 104% | CCRF-CEM leukemia 109% | MOLT-4 leukemia 94.6% | RPMI-8226 leukemia 104% | OVCAR-8 ovarian 105% | OVCAR-5 ovarian 82.2% | OVCAR-4 ovarian 103% | SK-OV-3 ovarian 107% | IGROV1 ovarian 108% | OVCAR-3 ovarian 106% | HS 578T breast 113% | NCI/ADR-RES ovarian 100%

CN(C)c1ccc(C(c2ccc(O)cc2)c2ccc(N(C)C)cc2)cc1
inactive: SK-MEL-2 melanoma 101% | EKVX NSCLC 91.3% | SN12C renal 92% | UO-31 renal 81.2% | TK-10 renal 117% | ACHN renal 103% | CAKI-1 renal 93.7% | A498 renal 85.8% | CCRF-CEM leukemia 96.3% | MOLT-4 leukemia 86.4% | RPMI-8226 leukemia 80.1% | OVCAR-8 ovarian 94.1% | OVCAR-4 ovarian 94.9% | SK-OV-3 ovarian 104% | IGROV1 ovarian 106% | OVCAR-3 ovarian 92.5% | HS 578T breast 91.8% | NCI/ADR-RES ovarian 93.9%

CC(=O)c1cc2c(cc1F)C(C)(C)CCC2(C)C
inactive: SK-MEL-2 melanoma 104% | EKVX NSCLC 111% | SN12C renal 98.5% | UO-31 renal 80% | TK-10 renal 109% | ACHN renal 91.9% | CAKI-1 renal 112% | A498 renal 92.6% | CCRF-CEM leukemia 120% | SR leukemia 92.5% | RPMI-8226 leukemia 114% | OVCAR-8 ovarian 104% | OVCAR-5 ovarian 90.1% | OVCAR-4 ovarian 103% | SK-OV-3 ovarian 105% | IGROV1 ovarian 101% | OVCAR-3 ovarian 101% | HS 578T breast 99% | NCI/ADR-RES ovarian 99.3%

O=c1[nH]n(-c2ccccc2)c(=O)cc1Cl
inactive: SK-MEL-2 melanoma 104% | EKVX NSCLC 110% | SN12C renal 93.3% | UO-31 renal 84.7% | TK-10 renal 102% | ACHN renal 98.5% | CAKI-1 renal 121% | A498 renal 108% | CCRF-CEM leukemia 106% | SR leukemia 87.8% | RPMI-8226 leukemia 97.5% | OVCAR-8 ovarian 101% | OVCAR-5 ovarian 104% | OVCAR-4 ovarian 112% | SK-OV-3 ovarian 103% | IGROV1 ovarian 102% | OVCAR-3 ovarian 108% | NCI/ADR-RES ovarian 107%

O=c1cc(-c2ccccc2)[nH]c(=S)[nH]1
inactive: SK-MEL-2 melanoma 98.8% | EKVX NSCLC 129% | SN12C renal 102% | UO-31 renal 79.2% | TK-10 renal 95.7% | ACHN renal 96.7% | CAKI-1 renal 175% | A498 renal 97.6% | CCRF-CEM leukemia 90.5% | RPMI-8226 leukemia 89.6% | OVCAR-8 ovarian 111% | OVCAR-5 ovarian 98.4% | OVCAR-4 ovarian 110% | SK-OV-3 ovarian 113% | IGROV1 ovarian 104% | OVCAR-3 ovarian 106% | HS 578T breast 103% | NCI/ADR-RES ovarian 101%

CCOC(=O)C1OC1c1ccccc1 (configuration not stated)
inactive: SK-MEL-2 melanoma 114% | EKVX NSCLC 98.4% | SN12C renal 105% | UO-31 renal 89.2% | TK-10 renal 103% | ACHN renal 104% | CAKI-1 renal 98.6% | A498 renal 96.8% | CCRF-CEM leukemia 109% | MOLT-4 leukemia 107% | RPMI-8226 leukemia 113% | OVCAR-8 ovarian 106% | OVCAR-5 ovarian 102% | OVCAR-4 ovarian 101% | SK-OV-3 ovarian 99% | IGROV1 ovarian 108% | OVCAR-3 ovarian 101% | HS 578T breast 115% | NCI/ADR-RES ovarian 106%

COc1ccc2c(NCCCCCCCCNc3c4ccccc4nc4cc(OC)ccc34)c3ccccc3nc2c1
active: SK-MEL-2 melanoma -67.3% | EKVX NSCLC -79.6% | SN12C renal -92.7% | UO-31 renal -76.2% | TK-10 renal -72.9% | ACHN renal -100% | CAKI-1 renal -100% | A498 renal -88.6% | CCRF-CEM leukemia -42.4% | MOLT-4 leukemia -85.7% | RPMI-8226 leukemia -60.3% | OVCAR-8 ovarian -42.6% | OVCAR-5 ovarian -91.8% | OVCAR-4 ovarian -96.6% | SK-OV-3 ovarian -100% | OVCAR-3 ovarian -100% | HS 578T breast -45.9% | NCI/ADR-RES ovarian 9.56%

CCCCOC(OCCCC)c1ccccc1
inactive: SK-MEL-2 melanoma 108% | EKVX NSCLC 110% | SN12C renal 101% | UO-31 renal 98.4% | TK-10 renal 107% | ACHN renal 109% | CAKI-1 renal 96.3% | A498 renal 84.7% | CCRF-CEM leukemia 105% | SR leukemia 103% | RPMI-8226 leukemia 110% | OVCAR-8 ovarian 108% | OVCAR-5 ovarian 107% | OVCAR-4 ovarian 109% | SK-OV-3 ovarian 115% | IGROV1 ovarian 115% | OVCAR-3 ovarian 105% | HS 578T breast 111% | NCI/ADR-RES ovarian 97.9%

CC(C)=NNc1ccc([N+](=O)[O-])cc1[N+](=O)[O-]
inactive: SK-MEL-2 melanoma 113% | EKVX NSCLC 74% | SN12C renal 84.4% | UO-31 renal 61.3% | TK-10 renal 96.9% | ACHN renal 64.8% | CAKI-1 renal 53.9% | A498 renal 74.5% | CCRF-CEM leukemia 42.2% | SR leukemia 90.6% | RPMI-8226 leukemia 68.2% | OVCAR-8 ovarian 100% | OVCAR-5 ovarian 105% | OVCAR-4 ovarian 96.5% | SK-OV-3 ovarian 92.9% | IGROV1 ovarian 124% | OVCAR-3 ovarian 104% | HS 578T breast 90.5% | NCI/ADR-RES ovarian 93.4%

Oc1ccc(O)cc1
inactive: SK-MEL-2 melanoma 104% | EKVX NSCLC 113% | SN12C renal 106% | UO-31 renal 82% | TK-10 renal 128% | ACHN renal 85.4% | CAKI-1 renal 97.9% | A498 renal 115% | CCRF-CEM leukemia 62.7% | MOLT-4 leukemia 78.6% | RPMI-8226 leukemia 67.6% | OVCAR-8 ovarian 94.6% | OVCAR-5 ovarian 123% | OVCAR-4 ovarian 105% | SK-OV-3 ovarian 114% | IGROV1 ovarian 108% | OVCAR-3 ovarian 109% | HS 578T breast 104% | NCI/ADR-RES ovarian 92.4%

COc1cc2cc(OC(C)=O)c3cc4c(cc3c2c(OC)c1OC)OCO4
inactive: SK-MEL-2 melanoma 109% | EKVX NSCLC 95% | SN12C renal 101% | UO-31 renal 89% | TK-10 renal 101% | ACHN renal 101% | CAKI-1 renal 99% | A498 renal 92.5% | MOLT-4 leukemia 96.6% | RPMI-8226 leukemia 97.4% | OVCAR-8 ovarian 102% | OVCAR-5 ovarian 92.3% | OVCAR-4 ovarian 111% | SK-OV-3 ovarian 103% | IGROV1 ovarian 107% | OVCAR-3 ovarian 101% | HS 578T breast 91.4% | NCI/ADR-RES ovarian 95.7%
active: CCRF-CEM leukemia 2.13%

CN(C)C(=O)Oc1cccc([N+](C)(C)C)c1
inactive: SK-MEL-2 melanoma 124% | EKVX NSCLC 93.1% | SN12C renal 97.8% | UO-31 renal 98.6% | TK-10 renal 125% | ACHN renal 97.9% | CAKI-1 renal 89.9% | A498 renal 95.5% | CCRF-CEM leukemia 113% | MOLT-4 leukemia 102% | RPMI-8226 leukemia 117% | OVCAR-8 ovarian 103% | OVCAR-5 ovarian 104% | OVCAR-4 ovarian 83.9% | SK-OV-3 ovarian 107% | IGROV1 ovarian 115% | OVCAR-3 ovarian 115% | HS 578T breast 107% | NCI/ADR-RES ovarian 114%

C#C[C@H]1CCCCCC1O (some centres not stated)
inactive: SK-MEL-2 melanoma 101% | EKVX NSCLC 104% | SN12C renal 101% | UO-31 renal 97.1% | TK-10 renal 109% | ACHN renal 116% | CAKI-1 renal 101% | A498 renal 99.3% | CCRF-CEM leukemia 97.1% | MOLT-4 leukemia 98.4% | RPMI-8226 leukemia 97.2% | OVCAR-8 ovarian 111% | OVCAR-5 ovarian 115% | OVCAR-4 ovarian 120% | SK-OV-3 ovarian 110% | IGROV1 ovarian 107% | OVCAR-3 ovarian 113% | NCI/ADR-RES ovarian 101%

CC1SC(N)=NC1=O (configuration not stated)
inactive: SK-MEL-2 melanoma 111% | EKVX NSCLC 96.2% | SN12C renal 120% | UO-31 renal 92.2% | TK-10 renal 108% | ACHN renal 108% | CAKI-1 renal 103% | A498 renal 107% | CCRF-CEM leukemia 99.3% | MOLT-4 leukemia 122% | RPMI-8226 leukemia 96.7% | OVCAR-8 ovarian 105% | OVCAR-5 ovarian 85.9% | OVCAR-4 ovarian 117% | SK-OV-3 ovarian 115% | IGROV1 ovarian 108% | OVCAR-3 ovarian 116% | HS 578T breast 108% | NCI/ADR-RES ovarian 106%

O=[N+]([O-])c1cccc(C(F)(F)F)c1
inactive: SK-MEL-2 melanoma 116% | EKVX NSCLC 104% | SN12C renal 95.1% | UO-31 renal 96.3% | TK-10 renal 108% | ACHN renal 102% | CAKI-1 renal 94.3% | A498 renal 98.4% | CCRF-CEM leukemia 96.2% | SR leukemia 127% | RPMI-8226 leukemia 107% | OVCAR-8 ovarian 106% | OVCAR-5 ovarian 97% | OVCAR-4 ovarian 103% | SK-OV-3 ovarian 106% | IGROV1 ovarian 105% | OVCAR-3 ovarian 117% | NCI/ADR-RES ovarian 106%

O=[N+]([O-])c1ccccc1N=Nc1ccc(O)cc1O
inactive: SK-MEL-2 melanoma 134% | EKVX NSCLC 116% | SN12C renal 107% | UO-31 renal 66.3% | TK-10 renal 140% | ACHN renal 109% | CAKI-1 renal 95.1% | A498 renal 139% | MOLT-4 leukemia 101% | SR leukemia 93% | RPMI-8226 leukemia 109% | OVCAR-8 ovarian 104% | OVCAR-5 ovarian 126% | OVCAR-4 ovarian 99.5% | SK-OV-3 ovarian 101% | IGROV1 ovarian 92.9% | OVCAR-3 ovarian 122% | HS 578T breast 131% | NCI/ADR-RES ovarian 118%

CSC[C@H](NC(=O)COc1cccc2cnccc12)C(=O)NC(Cc1ccccc1)C(O)C(=O)N1CSC[C@H]1C(=O)NC(C)(C)C (some centres not stated)
inactive: SK-MEL-2 melanoma 113% | EKVX NSCLC 103% | SN12C renal 102% | UO-31 renal 94.4% | TK-10 renal 139% | ACHN renal 109% | CAKI-1 renal 95.5% | A498 renal 95.6% | CCRF-CEM leukemia 111% | SR leukemia 84.5% | RPMI-8226 leukemia 102% | SK-OV-3 ovarian 115% | OVCAR-3 ovarian 101% | HS 578T breast 86.8% | NCI/ADR-RES ovarian 106%

NCC(=O)CCC(=O)O
inactive: SK-MEL-2 melanoma 126% | EKVX NSCLC 109% | SN12C renal 105% | UO-31 renal 94.6% | TK-10 renal 114% | ACHN renal 99.2% | CAKI-1 renal 109% | A498 renal 110% | CCRF-CEM leukemia 109% | MOLT-4 leukemia 108% | RPMI-8226 leukemia 118% | OVCAR-8 ovarian 104% | OVCAR-5 ovarian 120% | OVCAR-4 ovarian 98% | SK-OV-3 ovarian 99.8% | IGROV1 ovarian 112% | OVCAR-3 ovarian 111% | HS 578T breast 108% | NCI/ADR-RES ovarian 107%
